Here are results for eleven molecules from the supplement of paper PMC7366291.

Structures can show the parent of a compound that is named as a salt. ± gives the standard deviation or the standard deviation of the averaged measurements.

What all share (conditions): 25 µM; exposure: 24-48 hpf
The test system of assay [1] is Danio rerio Tg(wt1b:EGFP) embryo, pronephros. Kind of assay: glomerular separation, fold change vs DMSO control; higher = glomeruli further apart (abnormal). Put shortly:
(§1)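 Every feature is expressed as a fold change relative to the averaged DMSO-treated embryos of the same day. The exposure ran from 24 to 48 hpf at 28.5°C, with dechorionated Tg(wt1b:EGFP) zebrafish embryos in HEPES-buffered E3 containing 0.003% PTU, 0.5% DMSO and 25 μM compound. Dorsal pronephros images taken in agarose-filled 96-well plates were reduced to maximum projections, on which 16 reference points were set by hand in Fiji for a macro to compute distances and angles. Values more than 2 SD from the feature mean were not used.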

The test system is the same in assay [2]. Kind of assay: glomerular width (mean of left and right), fold change vs DMSO control; higher = wider glomerulus. The gist of the method:
as §1

Assay [3] shares this test system. Kind of assay: fraction of imaged embryos annotated as normal kidney; higher = less nephrotoxic; extreme values may be limits of the assay. Put shortly:
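Dechorionated Tg(wt1b:EGFP) zebrafish embryos were exposed in 12-well plates to 25 μM compound in 0.5% DMSO, 5 mM HEPES-buffered E3 with 0.003% PTU, from 24 to 48 hpf at 28.5°C. Tricaine-anaesthetised larvae were oriented dorsally in agarose-filled 96-well plates, and pronephroi were imaged by widefield fluorescence (470 nm, 10 z-slices). Each embryo was manually annotated from maximum projections. The read-out is the fraction of embryos per treatment assigned to the normal-kidney category.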

The test system is the same in assay [4]. Kind of assay: pronephric angle neck segment to proximal convoluted tubule (mean of left and right), fold change vs DMSO control; higher = larger pronephric angle. Put shortly: as §1

For the molecule `CCN(CC)C(=O)/C(C#N)=C/c1cc(O)c(O)c([N+](=O)[O-])c1` [Entacapone], in assay [1], the glomerular separation is 1.88 ± 1.4. In assay [2], the glomerular width turned out to be 0.938 ± 0.17. In addition, in assay [3], the “fraction of imaged embryos annotated as normal kidney” value (“fraction of imaged embryos annotated” below) amounted to 0.583. Besides, the “pronephric angle neck segment” value in assay [4] amounted to 1.28 ± 0.14.

For the molecule `CNC[C@H](O)[C@@H](O)[C@H](O)[C@H](O)CO` [Meglumine], in assay [1], the glomerular separation came out at 0.734 ± 0.11. The molecule further had a glomerular width in assay [2] of 1.03 ± 0.061. Besides, the “fraction of imaged embryos annotated” value in assay [3] came out at 0.909. In assay [4], the “pronephric angle neck segment” value was 1.006 ± 0.0029.

The molecule `O=C(Nc1ccc([N+](=O)[O-])cc1Cl)c1cc(Cl)ccc1O` [Niclosamide] yielded a glomerular separation in assay [1] of 1.53 ± 0.67. The same molecule had a glomerular width in assay [2] of 0.907 ± 0.04. Moreover, the “fraction of imaged embryos annotated” value in assay [3] was determined as 0.455. For the same molecule, the “pronephric angle neck segment” value in assay [4] turned out to be 1.26 ± 0.093.

`OC[C@H]1O[C@@H](Oc2ccc(O)cc2)[C@H](O)[C@@H](O)[C@@H]1O` [Arbutin] showed a glomerular separation in assay [1] of 0.869 ± 0.33. The molecule further came in with a glomerular width in assay [2] of 1.021 ± 0.0053. Further, the “fraction of imaged embryos annotated” value in assay [3] worked out at 0.917. The “pronephric angle neck segment” value in assay [4] was found to be 0.933 ± 0.018.

`Clc1ccc(CO/N=C(\Cn2ccnc2)c2ccc(Cl)cc2Cl)c(Cl)c1` [Oxiconazole Nitrate] had a glomerular separation in assay [1] of 3.51 ± 1.1. The molecule further had a glomerular width in assay [2] of 0.623 ± 0.014. Moreover, the “fraction of imaged embryos annotated” value in assay [3] amounted to 0. In assay [4], the “pronephric angle neck segment” value is 1.26 ± 0.03.

Molecule `CCCCC[C@H](O)/C=C/[C@H]1[C@H](O)CC(=O)[C@@H]1CCCCCCC(=O)O` [Alprostadil] gave a glomerular separation in assay [1] of 1.21 ± 0.52. This molecule also gave a glomerular width in assay [2] of 0.867 ± 0.036. Also, the “fraction of imaged embryos annotated” value in assay [3] is 0.75. The “pronephric angle neck segment” value in assay [4] was found to be 1.09 ± 0.047.

In turn, `CCCC(CCC)C(=O)O` [Valproic acid] showed a glomerular separation in assay [1] of 1.62 ± 0.94. This molecule returned a glomerular width in assay [2] of 0.725 ± 0.057. Further, the “fraction of imaged embryos annotated” value in assay [3] was determined as 0.0833. The “pronephric angle neck segment” value in assay [4] worked out at 1.11 ± 0.14.

With `CCc1c(C)[nH]c2c1C(=O)C(CN1CCOCC1)CC2` (centres undefined) [Molindone hydrochloride], the glomerular separation in assay [1] was 0.897 ± 0.23. The glomerular width in assay [2] amounted to 1 ± 0.018. The “fraction of imaged embryos annotated” value in assay [3] is 0.833. For the same molecule, in assay [4], the “pronephric angle neck segment” value is 0.956 ± 0.0018.

For `CNC(C)CCC=C(C)C` (centres undefined) [Isometheptene mucate], the glomerular separation in assay [1] was found to be 0.941 ± 0.26. Besides, in assay [2], the glomerular width was found to be 0.958 ± 0.039. In addition, the “fraction of imaged embryos annotated” value in assay [3] is 0.917. The “pronephric angle neck segment” value in assay [4] is 0.977 ± 0.024.

Regarding `Cc1[nH]cnc1CN1CCc2c(c3ccccc3n2C)C1=O` [Alosetron hydrochloride], the glomerular separation in assay [1] amounted to 0.809 ± 0.28. Also, the glomerular width in assay [2] was found to be 1.027 ± 0.0085. In assay [3], the “fraction of imaged embryos annotated” value worked out at 0.917. For the same molecule, the “pronephric angle neck segment” value in assay [4] was 0.977 ± 0.015.

The molecule `O=C1NCN(c2ccccc2)C12CCN(CCCC(c1ccc(F)cc1)c1ccc(F)cc1)CC2` [Fluspirilen] registered a glomerular separation in assay [1] of 2.89 ± 1.3. For the same molecule, the glomerular width in assay [2] amounted to 0.687 ± 0.11. Further, the “fraction of imaged embryos annotated” value in assay [3] amounted to 0.333. Besides, the “pronephric angle neck segment” value in assay [4] was determined as 1.028 ± 0.0059.
